In PubChem BioAssay AID819 (Columbia University Molecular Screening Center, 2007):
The campaign covered roughly 94,000 compounds. About 280 (0.3%) were called active. Many of the other results were omitted from the sample, so actives are more common in it than they were. A number with no mark means an inactive call.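 Rule for the calls: active = activation above 40%, about the mean plus 3 SD, also judged a hit on visual image review; inconclusive = activation above 40% but not a hit on visual review; inactive = activation not above 40% and no visual hit.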

assay: enhancers of NFkB p65 translocation in HUVEC – imaging, IL-1B stimulus, high-content imaging, primary screen (AID 819); conditions: HUVEC IL-1B NFkB p65 nuclear translocation imaging; at 2 µM; hits give high values;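 note: percent activation is computed from the nuclear over cytoplasmic p65 intensity ratio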

SMILES	activation
Cc1[nH][nH]c(=O)c1N=Nc1ccccc1	19.6%
CCOC(=O)c1c(NC(=O)CCC(=O)NCc2ccco2)sc2c1CCCC2	1.18%
CN(C)/C(CN1CCCCC1)=C1\N=C(c2ccccc2)OC1=O	13.1%
CC1CCc2c(c3ccccc3[nH]c2=O)O1 (stereo not given)	-2.19%
O=C(c1ccc(Cl)cc1)c1cnc(Nc2ccccc2)s1	-1.4%
COc1ccc(C(=O)Cc2cnn(-c3ccccc3)c2)c(O)c1	52.4% (active)
CC(C)c1ccc(NC(=O)CCN2C(=O)c3ccc([N+](=O)[O-])cc3C2=O)cc1	6.09%
O=C(NC1CCCCC1)c1cc([N+](=O)[O-])ccc1N1CCOCC1	-1.25%
O=C(c1ccccn1)c1ncc(C(F)(F)F)cc1Cl	-0.58%
O=[N+]([O-])c1ccccc1OCCCCN1CCCCC1	-1.68%
CC(Sc1nnc(Cc2ccc([N+](=O)[O-])cc2)o1)C(N)=O (stereo not given)	0.99%
COC(=O)c1ccc(OCC(=O)NC(C)(C)C)cc1	-5.58%
CCOC(=O)/C(=C\c1ccc([N+](=O)[O-])cc1)C(=O)c1cc(C(C)=O)c(Nc2ccccc2)s1	-4.36%
COc1ccc(C(=O)n2nc(-c3ccc(C)cc3)nc2N)cc1OC	-6.6%
Cc1ccccc1/[N+]([O-])=C/c1ccncc1	15.8%
CCOc1ccc(-c2c(C)n([O-])c3c([n+]2=O)CCCC3)cc1	0.86%
Cc1cc(C(=O)OCC(=O)Nc2ccc(F)c(F)c2)c(C)o1	-18.7%
Cc1c(Br)cc(C(=O)N2CCCCCC2)c(C)c1C	11.9%
O=C(CCc1ccc(S(=O)(=O)NC2CCCCC2)cc1)NCc1ccccc1	1.98%
O=C(NC1CCc2ccccc21)C12CN(Cc3ccccc3)CC1C(c1cccc([N+](=O)[O-])c1)=NO2 (stereo not given)	-3.33%

SMILES	activation
O=C(Cc1ncc(C(F)(F)F)cc1Cl)Nc1cccc(Br)c1	13.4%
COCC(C)NC(=O)c1ccc(-n2nc(C(F)(F)F)cc2-c2cccs2)cc1 (stereo not given)	15.7%
O=C(Nc1ccc(Cl)cc1)OCc1cc(-c2ccccc2)on1	15.4%
Brc1cnc(N2CCCC2)nc1N1CCCCC1	41.1% (active)
C/C=C/C(=O)Nc1nnc(C(C)C)s1	11.2%
COc1cccc(-c2cc(C(=O)N/N=C/c3ccc(OC)c(COC(C)=O)c3)c3ccccc3n2)c1	0.06%
Cc1nnc(SCC(=O)N/N=C/c2cn(-c3ccccc3)nc2-c2ccc(F)cc2)n1-c1ccccc1	-16.3%
Cc1nn(C)c(Oc2ccccc2)c1[N+](=O)[O-]	-6.86%
O=C(CN1C(=O)NC(Cc2ccccc2)(Cc2ccccc2)C1=O)NCC1CCCCC1	0%
CN(CC#CCC(c1ccccc1)c1ccccc1)C(C)(C)C	6.49%
N#Cc1ccc(Oc2cc(C(F)(F)F)nc(-c3ccccn3)n2)cc1	49.2% (active)
Nc1ccc(-c2sc(N)nc2-c2ccccc2)cc1	-1.63%
CC(C(=O)Nc1ccc(F)c(F)c1F)N1CCCCCC1 (stereo not given)	24.8%
Cc1ccccc1-n1c(C)cc(/C=N/NC(=O)c2ccc(CN3CCOCC3)cc2)c1C	20.5%
CC(=O)c1cnn(-c2cc(Oc3ccc(F)cc3)ncn2)c1C	10.6%
COc1ccc(C(=O)Nc2nc(-c3ccc(OC)cc3)c(-c3ccc([N+](=O)[O-])cc3)s2)cc1	1.5%
Cc1nc2ccccc2c(-c2ccccc2)c1C(=O)c1ccccc1	9.37%
COC(=O)CSc1nnc(-c2cccnc2)o1	-7.95%
Cc1ccc(NC(=S)N/N=C2/CCCc3c(C)cc(C)cc32)cc1	10.5%
CCCC(=O)NC(Nc1ccccc1OC)C(Cl)(Cl)Cl (stereo not given)	-10.4%

SMILES	activation
O=C(CN1CCN(S(=O)(=O)c2ccc3ccccc3c2)CC1)NC(=O)NC1CCCCC1	-3.21%
CCN(CC)c1nc(-c2ccccc2)cc(C(F)(F)F)c1C#N	1.7%
CC(C)(C)c1ccc(C(=O)NNC(=O)Cc2ccccc2)cc1	41.9% (active)
O=C(CN1CCSCC1)N/N=C/c1ccc(F)cc1F	6.22%
O=[N+]([O-])c1ccc(Oc2ccc(F)cc2Br)c2ccncc12	-1.85%
CC1=NC2(CCCc3c2no[n+]3[O-])N(O)C1(C)C (stereo not given)	168% (active)
O=c1c(-c2ccc3c(c2)OCCO3)c(C(F)(F)F)oc2cc(O)cc(O)c12	9.87%
CCOC(=O)C1=C(C)NC(C)=C(C(=O)OCC)C1C1=COCCO1	42.7% (active)
CC1CCC2(CC1)NC(=O)N(CC(=O)c1cccn1C)C2=O (stereo not given)	-10.9%
CC(C)CNC(=S)NNC(=O)c1ccccc1OC(F)F	-19%
Cc1ccnc(N2CCC(C(=O)NC3CCCCCC3)CC2)n1	-7.5%
CCOC(=O)C1(S(=O)(=O)c2ccccc2)CCN(Cc2ccccc2)CC1	2.52%
CCOn1c(SC(C)C)nc2ccccc2c1=O	-7.95%
O=C(Nc1ccccc1[N+](=O)[O-])C1C(c2ccccc2)=C1c1ccccc1	-5.91%
CCCC1NC(=O)NC(C)=C1C(=O)OCC (stereo not given)	-16.9%
Cc1ccc(-c2cc(C(=O)Nc3nn[nH]n3)c3ccccc3n2)c(C)c1	-7.54%
Cc1cc(OC(=O)c2c(Cl)cccc2Cl)nc(C)n1	23%
O=C(Nc1ccc(Br)c2cccnc12)c1ccc(Cn2cc([N+](=O)[O-])cn2)o1	25.7%
O=C(OCc1cn(-c2ccc(Cl)c(Cl)c2)nn1)c1ccccc1Cl	12.2%
Nc1c(-c2ccc(F)cc2)cnn1C1CCS(=O)(=O)C1 (stereo not given)	-1.34%
